# A selection: hits, their analogues and other compounds. The true share with any hit is near 3.7%.
# S2 tox: cell viability loss in ATXN counter-screen; S2 cells (HEK-293 line with an ATXN2-luciferase reporter) viability, CellTiter-Fluor protease fluorescence, 24 h; Potency, µM (titrated, usually from 56.7 µM), usual class: cytotoxic; hit rate 0.49% among 400,000; AID 651635; also: nearly all actives have a fitted effect of over 40% in size
# ATXN2 expr inh: reduces ATXN2 reporter expression in HEK-293 cells. HEK-293 ATXN2-luciferase reporter, luminescence, 24 h. Potency, µM (highest dose often 57 µM), usual class: inhibitors. hit rate 0.72% among 360,000. AID 1745845; also: nearly all actives have a fitted effect of over 55% in size
#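 ATXN2-luciferase reporter cells (luciferase flanked by upstream and downstream ATXN2 gene portions) were treated 24 h at 37 °C with compounds at up to 57 uM. SteadyGlo luminescence gave expression; GF-AFC fluorescence gave viability.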
# TGFb SMAD3 inh: inhibitors of TGF-b signaling | Potency, µM (titrated, usually from 46.1 µM), actives largely listed as inhibitors | HepG2 CAGA-GFP TGF-b/SMAD3 reporter, GFP fluorescence, 18 h; TGF-beta stimulated, 500 pg/mL final | AID 588855 | hit rate 1.2% among 410,000; also: nearly all actives have a fitted effect of over 65% in size
#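 First, reporter cells (HEPG2 CAGA-GFP) rested 2 h at 37 degrees C. Next, compounds were pinned in and TGF-beta added to 500 pg/mL final. After 18 h, GFP was imaged per cell and summed per well.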
# HepG2 tox: HepG2 cytotoxicity, counter-screen for TGF-b inhibitors; HepG2 CAGA-GFP viability, ATP luminescence, 18 h; Potency, µM (top dose mostly 46.1 µM), usual class: cytotoxic; hit rate 0.76% among 410,000; AID 588856
#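 CellTiter-Glo luminescence gave cytotoxicity after 18 hours at 37 degrees C. The cells were HepG2 CAGA-GFP in 1% FBS DMEM, stimulated with 500 pg/mL TGF-beta after compound addition. %Activity was normalised to no-cell wells (complete cell-killing) and DMSO (no toxicity), and curves were fitted and classified.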
# GLP-1R agonist: activates the human GLP-1 receptor | P43220 | HEK293 GLP-1R CRE-luciferase, luminescence, 4-6 h; cells express a hypersensitive GLP-1R form | Potency, µM (series often up to 45.6 µM), usual class: activators | hit rate 0.007% among 380,000
# Target sequence (P43220 whole entry, looked up): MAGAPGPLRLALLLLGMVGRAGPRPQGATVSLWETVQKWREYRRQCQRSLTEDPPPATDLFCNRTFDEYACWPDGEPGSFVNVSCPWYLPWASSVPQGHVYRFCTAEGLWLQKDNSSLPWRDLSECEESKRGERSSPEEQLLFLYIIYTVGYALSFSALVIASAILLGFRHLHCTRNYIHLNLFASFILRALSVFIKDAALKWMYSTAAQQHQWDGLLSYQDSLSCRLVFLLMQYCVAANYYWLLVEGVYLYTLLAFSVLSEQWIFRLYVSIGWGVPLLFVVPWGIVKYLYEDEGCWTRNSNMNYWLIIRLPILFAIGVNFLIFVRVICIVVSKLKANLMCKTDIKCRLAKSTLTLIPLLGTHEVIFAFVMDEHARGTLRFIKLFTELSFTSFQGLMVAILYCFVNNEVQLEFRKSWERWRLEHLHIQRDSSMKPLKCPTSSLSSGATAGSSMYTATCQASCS
# GLP1R inv ag: GLP-1 receptor (human) inverse agonism. HEK293 GLP-1R CRE-luciferase, luminescence, 24 h; GLP-1R form is constitutively active. P43220. hit rate 1.6% among 410,000. Potency, µM (titrated, usually from 38.3 µM), most hits filed as inhibitors; also: nearly all actives have a fitted effect of over 55% in size
#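 Readout was luciferase luminescence, measured 12 min after detection reagent at room temperature. Beforehand, GLP-1R reporter HEK293 cells had sat 12 h, then received compounds for 24 hr at 37 deg C.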
# Numbers stand for hits; n = inactive; u = inconclusive; x = not tested or not shown; ! = not active in a repeat; [ ] = remark or other dose. Calls follow the shape of the dose curve; as a rule, active = well fitted curve in the direction sought with a large enough effect; inconclusive = small, poorly fitted or top-dose-only effect, or another doubt; inactive = no such curve, though single readings can be large; an effect the other way counts as inactive or inconclusive.
SMILES,S2 tox,ATXN2 expr inh,TGFb SMAD3 inh,HepG2 tox,GLP-1R agonist,GLP1R inv ag
CC(C)(C)c1ccc(C(=O)N2CCC3(CC2)CC3C(=O)NCCc2ccccn2)cc1 (stereo not drawn),n,x,x,x,x,x
CCCCN(CC(O)COc1cccc(C)c1)CC(O)COc1cccc(C)c1 (stereo not drawn),u,n,16µM,n,n,u
O=C(CS(=O)Cc1ccco1)NCC=CCOc1cc(CN2CCCCC2)ccn1 (stereo not drawn),x,n,x,x,n,x
CN(C)c1ccc(Sc2ccc3nc(N)nc(N)c3c2)cc1,u,x,u,0.32µM,n,u
CCOC(=O)C1C(C(=O)OC)=C(c2ccc(OC)cc2)c2ccc(OC)cc2N1S(=O)(=O)C(F)(F)F (stereo not drawn),n,n,u,n,n,n
O=C1C(=O)C(c2ccc(O)cc2O)Oc2cc(O)cc(O)c21 (stereo not drawn),x,x,n,n,x,x
CN(C(=O)CSc1nc2ccc(NC(=O)c3cccc(F)c3)cc2s1)c1ccccc1,u,u,n,n,x,5.6µM
O=C(c1ccccc1Oc1ccc(C(F)(F)F)cc1[N+](=O)[O-])N1CCOCC1,n,n,n,n,n,n
CC(C)(C)NC(=O)CN(Cc1cccs1)C(=O)C1COc2ccccc2O1 (stereo not drawn),n,n,n,n,n,u
CCOc1ccccc1CNC(=O)C1CCN(c2nnc(C)c3c(C)n(-c4ccc(C)cc4)nc23)CC1,x,u,11µM,10µM!,n,n
CCCc1ccc(S(=O)(=O)N2CCC(c3nnc(-c4cccc(C)c4)o3)CC2)cc1,x,10µM,u,n,x,u
O=C(Nc1ccc([N+](=O)[O-])cc1Cl)c1cc(Br)ccc1O,x,x,u,n,x,x
FCc1nc2nc(Cl)c(Cl)nc2[nH]1,n,x,n,n,n,n
Cc1cc2nc3c(=O)[nH]c(=O)nc-3n(CC(O)C(O)C(O)COP(=O)(O)O)c2cc1C (stereo not drawn),x,x,x,x,n,x
CN(C(=O)CSc1n[nH]c(-c2cccs2)n1)C1CCS(=O)(=O)C1 (stereo not drawn),n,n,n,11µM,n,n
C[C@]12c3[nH]c4cc(-c5ccco5)ccc4c3CCN1C(=O)[C@@H](CC(=O)NCC13CC4CC(CC(C4)C1)C3)C[C@@H]2C(=O)N1CCCCC1,u,u,u,n,n,u
CCOc1ccc(Nc2nc(N)nc(CCl)n2)cc1,u,u,11µM,n,u,5µM
Cc1cc(Cl)ccc1NC(=S)NCc1ccccc1,n,n,n,n,n,11µM
O[C@@H](COc1cccc2ncccc12)CN1CCN(C2c3ccccc3[C@@H]3[C@H](c4ccccc42)C3(F)F)CC1 (stereo partly drawn),25µM,u,x,x,x,x
NCCCC[C@H](NC(=O)[C@@H]1CCCN1C(=O)[C@@H]1CSSC[C@H](NC(=O)CNC(=O)CNC(=O)CN)C(=O)N[C@@H](Cc2ccc(O)cc2)C(=O)N[C@@H](Cc2ccccc2)C(=O)N[C@@H](CCC(N)=O)C(=O)N[C@@H](CC(N)=O)C(=O)N1)C(=O)NCC(N)=O,n,x,x,x,n,x
CCCN1CCC(=O)N(C(CSc2ccc(C)cc2)CC(C)C)CC1 (stereo not drawn),x,x,u,n,x,x
C=C(C(=O)c1ccccc1)C(C)C(=C)C(=O)c1ccccc1,25.1µM,28.2µM,u,7.94µM,n,u
Cc1ccc(-c2c(C)n3c4c(=O)n(C)c(=O)n(C)c4nc3n2-c2cccc(O)c2)cc1,n,n,n,n,n,n
O=C(NCc1ccco1)C(c1cccs1)N(C(=O)C1COc2ccccc2O1)c1cccc(O)c1 (stereo not drawn),n,n,u,n,n,11.2µM
Cn1ncc2c(Nc3cccc(C#N)c3)ncnc21,x,x,n,n,x,n
SMILES,S2 tox,ATXN2 expr inh,TGFb SMAD3 inh,HepG2 tox,GLP-1R agonist,GLP1R inv ag
Cn1c(NCc2ccncc2)nc2cc(-c3ccsc3)sc2c1=O,n,n,u,n,n,n
CC(C1CC2CCC1C2)n1c(-c2cccs2)n[nH]c1=S (stereo not drawn),n,n,n,n,n,5.01µM
CC(=O)c1c(C)oc2c1cc(NS(=O)(=O)c1ccc(C(C)(C)C)cc1)c1ccccc12,u,n,u,n,x,11µM
O=C(COC(=O)c1ccc([N+](=O)[O-])o1)Nc1ccc(N2CCOCC2)cc1,n,n,n,n,n,n
CC(=O)Nc1ccc(/C=C/c2ccnc3ccccc23)cc1,x,x,n,n,x,x
Cc1ccccc1-n1c(=O)c2c3c(sc2n2cnnc12)CCCC3,u,n,n,n,x,n
COC(=O)Cc1ccc(NC(=O)c2ccc(C(C)(C)C)cc2)cc1,n,0.794µM,n,n,n,4.47µM
C[C@H](c1ccccc1)N1C[C@H](COCc2ccccc2)Oc2cc(N3CC[C@H](O)C3)ccc2S1(=O)=O,u,n,x,x,n,10µM
COc1ccc(-c2nc(CCNC(=O)Cc3ccc(F)cc3)cs2)cc1,x,x,n,n,x,u
Cc1ccc(-n2ccnc(NCCc3ccc(S(N)(=O)=O)cc3)c2=O)c(C)c1,n,n,u,n,x,n
O=C(Cc1ccc(F)cc1)Nc1ccccc1Sc1ccccc1,n,n,n,n,n,u
COc1ccc2nc3cc(Cl)ccc3c(Nc3ccc(O)c(CN4CCN(C)CC4)c3)c2c1,u,u,11µM,n,n,u
O=C(NCCN1CCOCC1)c1ccc2ccccc2c1,n,n,n,n,n,n
COc1ccc(CNC(=O)c2cc3cccc4c3n2CC(C)S4)c(OC)c1 (stereo not drawn),x,x,n,n,x,7.94µM
Cc1cc(C)nc(S[C@H]2C[C@@H](C(=O)N3CCN(c4ccccc4F)CC3)N(Cc3ccccc3F)C2)n1,n,x,x,x,x,x
N#C/C(=C(/O)CN1CCN(c2ccccc2F)CC1)c1nc(-c2ccc(Cl)cc2)cs1,n,u,7.9µM,n,n,u
O=C(NCCc1ccccc1Cl)c1ccc2c(c1)nc1n2CCCCC1,x,x,n,n,x,13µM
CN(C)C(=O)COc1ccccc1C(=O)OCC(=O)N(CCC#N)c1ccccc1,x,x,n,n,x,x
O=C(NCCCCN1CCOCC1)c1cc2ccccc2o1,x,n,x,x,x,x
CCS(=O)(=O)c1ncc(N(Cc2ccco2)Cc2ccccc2F)c(C(=O)Nc2cccc(Cl)c2)n1,n,n,n,n,x,8.9µM
Cc1ccc(-n2c(Cl)c(Cl)nc(Cl)c2=O)cc1,x,5.3µM,5µM,7.1µM,n,u
CC(C)(C)c1cc(C(=O)NNc2cccc(Cl)c2)n(Cc2ccccc2)n1,x,n,u,n,n,1.3µM
CC(C)C[C@H](NC(=O)c1nc[nH]c1C(=O)NCC(=O)OC(C)(C)C)C(=O)OCc1ccccc1,n,n,11µM,n,n,u
O=C(OCC#CCSc1nnc(-c2cccc3ccccc23)o1)c1cc2ccccc2s1,x,n,x,x,x,x
Cn1ccc(C(=O)NCC2CCC3(CCN(Cc4cc(F)cc(F)c4)CC3)O2)n1 (stereo not drawn),n,x,x,x,x,x
Cc1cccc(NC(=O)c2cn(-c3ccccc3)nc2-c2ccccc2)c1C,u,n,u,n,x,4.5µM

# Source: PubChem BioAssay (National Center for Advancing Translational Sciences (NCATS))
